# Measurements as given in PubChem BioAssay (NCATS).
# Values without a mark were called inactive. Records with an inconclusive call do not appear. A call without a number means that no potency is given here. Calls of active or inactive are those of the source. Calls come from the whole dose curve; as a rule, active = well fitted curve in the direction sought with a large enough effect; inconclusive = small, poorly fitted or top-dose-only effect, or another doubt; inactive = no such curve, though single readings can be large; an effect the other way counts as inactive or inconclusive.
# Key:
# [1] = target: Cytochrome P450 3A4 (Homo sapiens) (UniProt P08684); experiment: qHTS Assay for Activators of Cytochrome P450 3A4 (AID 885); note: nearly all actives have a fitted effect of over 65% in size
# Sequence of Cytochrome P450 3A4 (Homo sapiens) (P08684 whole entry, looked up): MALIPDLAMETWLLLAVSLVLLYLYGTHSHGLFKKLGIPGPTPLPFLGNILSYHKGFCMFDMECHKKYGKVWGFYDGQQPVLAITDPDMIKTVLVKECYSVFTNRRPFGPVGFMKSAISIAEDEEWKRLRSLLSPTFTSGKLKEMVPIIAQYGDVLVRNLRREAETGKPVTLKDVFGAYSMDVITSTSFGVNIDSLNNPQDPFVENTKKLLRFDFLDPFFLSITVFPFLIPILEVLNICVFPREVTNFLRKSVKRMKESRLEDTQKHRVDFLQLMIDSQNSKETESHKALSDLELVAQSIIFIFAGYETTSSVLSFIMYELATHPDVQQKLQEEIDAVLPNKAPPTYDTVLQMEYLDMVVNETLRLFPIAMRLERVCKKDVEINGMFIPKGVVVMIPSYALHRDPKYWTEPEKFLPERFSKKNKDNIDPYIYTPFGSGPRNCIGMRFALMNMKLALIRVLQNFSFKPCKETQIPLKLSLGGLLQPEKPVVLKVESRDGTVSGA
# Outline: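 Steps: enzyme/substrate mix dispensed; compound added, 10 min RT; NADPH regeneration solution added, 60 min RT; luciferin detection buffer stops reaction; 20 min later luminescence measured.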
# [2] = Confirmation and Secondary Assay for Modulators of Hemoglobin Beta Chain Splicing at IVS2 654 locus (AID 910);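 note: HeLa cells stably carrying EGFP split by mutant beta-globin IVS2-654 intron; per-well total GFP intensity by laser scanning cytometry after 2-day treatment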
# Outline: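 Readout: per-well total peak green fluorescence (488 nm ex, 500–520 nm em) from objects 5–250 µm, reflecting correct splicing of an EGFP-654 reporter. Compounds were applied for 2 days at 37 °C to overnight-plated HeLa EGFP-654 cells; controls were DMSO and 500 nM IVS2-654 PNA.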
# [3] = Confirmation and Secondary Assay for Modulators of Hemoglobin Beta Chain Splicing at IVS2 705 locus (AID 930);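 note: HeLa cells stably expressing the EGFP-705 splicing reporter; GFP fluorescence per well restored by corrected splicing of the IVS2-705 intron in EGFP; series mostly up to about 46 µM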
# Outline: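 Fluorescence gain (488 nm laser, 500-520 nm PMT) reflects restored correct splicing of a mutant IVS2-705 intron inside EGFP in stably transfected HeLa cells after 2-day compound treatment.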
# [4] = target: Rap guanine nucleotide exchange factor 3 (Homo sapiens) (UniProt O95398); experiment: Confirmatory qHTS for agonist of cAMP-regulated guanine nucleotide exchange factor 3 (EPAC1) (AID 1645881); note: nearly all actives have a fitted effect of over 75% in size; note: potency is the fitted concentration of half-maximal effect
# Sequence of Rap guanine nucleotide exchange factor 3 (Homo sapiens) (O95398 whole entry, looked up): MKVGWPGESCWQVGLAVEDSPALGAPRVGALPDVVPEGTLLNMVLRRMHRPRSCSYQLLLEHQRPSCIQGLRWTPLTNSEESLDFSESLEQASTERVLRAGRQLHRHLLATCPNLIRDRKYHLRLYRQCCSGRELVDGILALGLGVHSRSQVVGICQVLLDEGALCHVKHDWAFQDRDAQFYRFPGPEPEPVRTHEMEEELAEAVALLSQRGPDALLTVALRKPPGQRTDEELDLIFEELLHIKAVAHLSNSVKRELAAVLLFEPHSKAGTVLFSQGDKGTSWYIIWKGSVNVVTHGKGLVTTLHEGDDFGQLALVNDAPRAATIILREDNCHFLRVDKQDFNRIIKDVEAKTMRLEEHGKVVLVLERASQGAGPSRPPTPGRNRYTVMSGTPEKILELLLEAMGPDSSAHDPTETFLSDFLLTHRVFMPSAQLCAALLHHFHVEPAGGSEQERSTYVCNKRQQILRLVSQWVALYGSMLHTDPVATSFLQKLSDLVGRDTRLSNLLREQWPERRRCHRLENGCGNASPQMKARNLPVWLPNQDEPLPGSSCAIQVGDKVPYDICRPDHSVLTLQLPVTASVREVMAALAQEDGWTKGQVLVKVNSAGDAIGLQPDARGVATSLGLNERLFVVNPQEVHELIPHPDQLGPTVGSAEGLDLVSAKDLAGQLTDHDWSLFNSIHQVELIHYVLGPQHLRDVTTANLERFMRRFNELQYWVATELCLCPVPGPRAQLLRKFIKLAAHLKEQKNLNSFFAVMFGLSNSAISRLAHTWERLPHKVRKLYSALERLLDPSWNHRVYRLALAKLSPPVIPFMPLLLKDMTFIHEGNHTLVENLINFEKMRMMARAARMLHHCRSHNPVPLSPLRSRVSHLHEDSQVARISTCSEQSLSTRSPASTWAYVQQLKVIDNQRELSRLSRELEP
# [5] = target: Rap guanine nucleotide exchange factor 4 (Homo sapiens) (UniProt Q8WZA2); experiment: Confirmatory qHTS for agonist of cAMP-regulated guanine nucleotide exchange factor 4 (EPAC2) (AID 1645884);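 note: nucleotide exchange releases bodipy-GDP from Rap1 and this lowers its fluorescence; nearly all actives have a fitted effect of over 65% in size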; note: potency is the fitted concentration of half-maximal effect
# Sequence of Rap guanine nucleotide exchange factor 4 (Homo sapiens) (Q8WZA2 whole entry, looked up): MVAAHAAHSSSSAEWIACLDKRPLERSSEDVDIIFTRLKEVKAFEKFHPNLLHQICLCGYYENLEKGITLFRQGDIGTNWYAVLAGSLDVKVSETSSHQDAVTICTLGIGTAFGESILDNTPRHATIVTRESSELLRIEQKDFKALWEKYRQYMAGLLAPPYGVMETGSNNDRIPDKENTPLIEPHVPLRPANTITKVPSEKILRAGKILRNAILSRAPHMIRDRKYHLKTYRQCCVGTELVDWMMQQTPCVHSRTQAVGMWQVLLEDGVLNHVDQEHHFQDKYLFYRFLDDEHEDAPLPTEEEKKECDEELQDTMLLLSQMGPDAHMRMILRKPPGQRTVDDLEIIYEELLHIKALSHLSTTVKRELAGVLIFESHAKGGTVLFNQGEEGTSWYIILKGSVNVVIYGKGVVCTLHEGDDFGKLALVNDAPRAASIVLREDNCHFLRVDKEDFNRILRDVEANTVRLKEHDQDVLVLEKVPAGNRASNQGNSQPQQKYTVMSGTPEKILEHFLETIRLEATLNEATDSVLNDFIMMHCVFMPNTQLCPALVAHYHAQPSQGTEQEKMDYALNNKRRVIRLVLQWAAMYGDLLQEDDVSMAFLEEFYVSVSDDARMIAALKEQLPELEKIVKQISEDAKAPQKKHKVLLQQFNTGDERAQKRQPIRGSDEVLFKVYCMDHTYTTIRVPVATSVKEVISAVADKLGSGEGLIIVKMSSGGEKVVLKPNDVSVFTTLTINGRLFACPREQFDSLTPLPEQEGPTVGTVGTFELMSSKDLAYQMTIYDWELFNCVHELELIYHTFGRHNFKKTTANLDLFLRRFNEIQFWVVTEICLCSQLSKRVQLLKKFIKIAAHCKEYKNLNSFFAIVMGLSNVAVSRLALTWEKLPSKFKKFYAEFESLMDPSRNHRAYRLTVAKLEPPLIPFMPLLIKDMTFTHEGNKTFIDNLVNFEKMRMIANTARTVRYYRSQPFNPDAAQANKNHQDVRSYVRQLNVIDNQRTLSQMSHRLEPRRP
# [6] = target: Rap guanine nucleotide exchange factor 4 (Homo sapiens) (UniProt Q8WZA2); experiment: Confirmatory qHTS for antagonist of cAMP-regulated guanine nucleotide exchange factor 4 (EPAC2) (AID 1645885); note: nearly all actives have a fitted effect of over 25% in size; note: potency is the fitted concentration of half-maximal effect
# [7] = target: Rap guanine nucleotide exchange factor 3 (Homo sapiens) (UniProt O95398); experiment: Confirmatory qHTS for antagonist of cAMP-regulated guanine nucleotide exchange factor 3 (EPAC1) (AID 1645880); note: nearly all actives have a fitted effect of over 55% in size; note: potency is the fitted concentration of half-maximal effect
# Outline: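 Nucleotide exchange uses 100 nM EPAC1, 250 nM RAP1B-BODIPY-GDP and 50 uM GDP, with compounds in a concentration-titration series. After 5 min at room temperature, fluorescence (480 nm ex/540 nm em) is read every 5 min for 30 min. Data are normalized to control ATA and DMSO.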
# [8] = target: Rap guanine nucleotide exchange factor 3 (Homo sapiens) (UniProt O95398); experiment: Counterscreen qHTS for agonist of cAMP-regulated guanine nucleotide exchange factor 3 (EPAC1) (AID 1645889); note: nearly all actives have a fitted effect of over 40% in size; note: potency is the fitted concentration of half-maximal effect
# Outline: (§1)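 Rap1B-BODIPY-GDP 250 nM + GDP 50 uM; cpds 7-pt, final 9.74 nM–152 uM (activator mode) or from 7.32 nM upwards (inhibitor mode); RT; FI 480/540 nm at 5 and 30 min, then ± cAMP, reread.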
# [9] = target: Rap guanine nucleotide exchange factor 3 (Homo sapiens) (UniProt O95398); experiment: Counterscreen qHTS for antagonist of cAMP-regulated guanine nucleotide exchange factor 3 (EPAC1) (AID 1645888);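 note: fluorescence loss as bound BODIPY-GDP is released from Rap1B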
# Outline: as §1
smiles,measurement,setting,value
O=C(CC(=O)c1ccccc1)c1ccccc1,Potency,[1],inactive
same,Potency,[2],inactive
same,Potency,[3],inactive
CCN(CC)c1ccc2cc(-c3nnc(Nc4ccc(C)cc4)s3)c(=O)oc2c1,Potency,[4],112 µM (active)
same,Potency,[5],35.5 µM (active)
same,Potency,[6],5.36 µM (active)
Nc1ccc(-c2c3ccc(=O)cc-3oc3cc(O)ccc23)c(C(=O)O)c1,Potency,[7],inactive
same,Potency,[4],100 µM (active)
same,Potency,[5],100 µM (active)
same,Potency,[6],inactive
same,Potency,[8],31.6 µM (active)
CCc1nnc(NS(=O)(=O)c2ccc(NC(=S)NC(=O)/C=C/c3ccccc3)cc2)s1,Potency,[7],67.5 µM (active)
same,Potency,[4],inactive
same,Potency,[5],inactive
same,Potency,[6],inactive
same,Potency,[9],inactive
same,Potency,[8],inactive
